Laboratory results: PubChem BioAssay (NCATS)
Several values for one entry are separate records, joined by “and”; a condition that tells them apart may be missing. Equal entries are not always repeated. Inconclusive results are not listed. Entries that show only a call come without a potency. Activity calls are given as the source filed them. Calls come from the whole dose curve; as a rule, active = well fitted inhibition curve with a large enough effect; inconclusive = small, poorly fitted or top-dose-only effect; inactive = flat fitted curve, though single readings scatter. Where a SMILES comes first, the peptide text is derived from it. [ ]: non-standard residue; d: D form. pGlu = O=C1CC[C@@H](C(=O)O)N1; Thz = O=C(O)[C@@H]1CSCN1

How the values were obtained:
[1] = target: Voltage-gated inwardly rectifying potassium channel KCNH2 (Homo sapiens) (UniProt Q12809); assay: qHTS Assay for Small Molecule Inhibitors of the Human hERG Channel Activity (AID 588834); settings: U2OS BacMam hERG, FluxOR thallium flux fluorescence; series mostly up to 46.1 µM;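 note: top concentration of the series differs between compounds; lower thallium flux fluorescence means stronger hERG block; nearly all actives have a fitted effect of over 50% in size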
Sequence of Voltage-gated inwardly rectifying potassium channel KCNH2 (Homo sapiens) (Q12809 whole entry, looked up): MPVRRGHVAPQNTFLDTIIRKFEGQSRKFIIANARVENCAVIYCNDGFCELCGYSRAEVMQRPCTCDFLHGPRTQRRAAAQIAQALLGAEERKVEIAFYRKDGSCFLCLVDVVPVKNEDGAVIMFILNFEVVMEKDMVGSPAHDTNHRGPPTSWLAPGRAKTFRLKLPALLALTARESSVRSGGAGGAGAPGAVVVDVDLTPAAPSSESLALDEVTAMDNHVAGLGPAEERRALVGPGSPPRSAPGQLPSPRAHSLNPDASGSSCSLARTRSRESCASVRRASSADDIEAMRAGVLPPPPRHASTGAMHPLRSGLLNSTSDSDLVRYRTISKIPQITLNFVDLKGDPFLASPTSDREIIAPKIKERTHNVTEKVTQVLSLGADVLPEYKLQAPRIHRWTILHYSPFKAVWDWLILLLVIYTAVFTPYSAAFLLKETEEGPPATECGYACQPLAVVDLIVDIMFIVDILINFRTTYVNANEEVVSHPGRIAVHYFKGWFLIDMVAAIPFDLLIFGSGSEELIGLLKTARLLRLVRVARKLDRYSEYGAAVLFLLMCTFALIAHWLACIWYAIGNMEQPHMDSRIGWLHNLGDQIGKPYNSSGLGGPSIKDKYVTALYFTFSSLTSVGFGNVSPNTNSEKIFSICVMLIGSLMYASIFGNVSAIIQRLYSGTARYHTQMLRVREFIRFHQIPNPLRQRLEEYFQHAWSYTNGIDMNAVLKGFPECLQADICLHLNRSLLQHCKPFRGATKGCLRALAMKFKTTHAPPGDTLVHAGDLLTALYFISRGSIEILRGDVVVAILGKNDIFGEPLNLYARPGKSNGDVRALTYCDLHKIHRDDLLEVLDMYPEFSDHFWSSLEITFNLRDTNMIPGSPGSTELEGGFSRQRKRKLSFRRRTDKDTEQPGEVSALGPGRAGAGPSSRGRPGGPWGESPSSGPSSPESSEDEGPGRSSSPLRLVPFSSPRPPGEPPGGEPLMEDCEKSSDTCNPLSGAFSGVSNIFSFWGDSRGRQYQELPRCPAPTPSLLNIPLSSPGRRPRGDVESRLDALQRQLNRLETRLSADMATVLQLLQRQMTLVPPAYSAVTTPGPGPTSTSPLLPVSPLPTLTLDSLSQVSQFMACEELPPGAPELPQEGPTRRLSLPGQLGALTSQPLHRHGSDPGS
How it was run: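 Homogeneous FluxOR thallium flux assay using hERG-expressing U2OS cells (BacMam). Compound treatment about 10 minutes preceded stimulation; reduced fluorescence taken as channel block.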

[2] = target: Luciferin 4-monooxygenase (Photinus pyralis) (UniProt P08659); assay: Biochemical firefly luciferase enzyme assay for NPC (AID 624030);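 note: purified P. pyralis luciferase at 10 nM with luciferin and ATP substrate; nearly all actives have a fitted effect of over 70% in size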; settings: purified P. pyralis luciferase, luminescence, 5 min; series mostly up to 58.6 µM
Sequence of Luciferin 4-monooxygenase (Photinus pyralis) (P08659 whole entry, looked up): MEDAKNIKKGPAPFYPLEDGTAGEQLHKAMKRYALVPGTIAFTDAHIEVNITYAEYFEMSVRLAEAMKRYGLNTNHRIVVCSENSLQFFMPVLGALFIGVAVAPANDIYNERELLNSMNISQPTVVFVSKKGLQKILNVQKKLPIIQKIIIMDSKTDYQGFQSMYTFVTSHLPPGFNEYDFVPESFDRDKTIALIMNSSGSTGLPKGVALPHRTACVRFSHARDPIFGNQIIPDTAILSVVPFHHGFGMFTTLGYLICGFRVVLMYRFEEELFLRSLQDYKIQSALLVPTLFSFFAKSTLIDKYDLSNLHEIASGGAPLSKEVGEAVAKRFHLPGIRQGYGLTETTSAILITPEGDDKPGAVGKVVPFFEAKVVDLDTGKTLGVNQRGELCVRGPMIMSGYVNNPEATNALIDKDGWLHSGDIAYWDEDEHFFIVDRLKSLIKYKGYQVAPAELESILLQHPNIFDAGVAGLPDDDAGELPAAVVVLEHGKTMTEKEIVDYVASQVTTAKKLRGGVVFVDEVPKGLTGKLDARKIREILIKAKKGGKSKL
How it was run: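 Counter-screen for direct inhibition of the luciferase enzyme by approved-drug library compounds, run at 10 nM enzyme in 50 mM Tris acetate (final). Luminescence was read within 5 min of enzyme-buffer addition and normalized to PTC124 versus DMSO (0%).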

SMILES | Potency [1] | Potency [2]
CCOc1ccc2nc(S(N)(=O)=O)sc2c1 | inactive | –
CCCCCC[C@@H](O)C/C=C\CCCCCCCC(=O)O | inactive | inactive
O=C1CC[C@@H](C(=O)N2CSC[C@H]2C(=O)O)N1 ([pGlu]-[Thz]-OH) | inactive | inactive
COC(=O)C1=C(C)NC(C)=C(C(=O)OCC(C)=O)C1c1ccccc1[N+](=O)[O-] (stereo not given) | – | inactive
Cc1cc(O)c2ccccc2c1O | inactive | inactive
CC(=O)c1ccc(OCC(=O)N2CCCCC2)cc1 | – | inactive
C[S+](CC[C@H](N)C(=O)O)C[C@H]1O[C@@H](n2cnc3c(N)ncnc32)[C@H](O)[C@@H]1O (stereo not given in full) | inactive | inactive
CCCCC[C@H](O)/C=C/[C@@H]1[C@@H](C/C=C\CCCC(=O)O)[C@@H](O)C[C@H]1O | inactive | inactive
